Screen size: about 300,000 compounds; about 3,200 (1.1%) were called active.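 The calls were made as follows: active = inhibition above the campaign mean inhibition plus 3 SD (cut at about 35% in these data); inactive = the rest.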 This excerpt belongs to a sample that is enriched for actives.
Each compound was assayed against Glutathione S-transferase omega-1 (Homo sapiens) (UniProt P78417) (assay: inhibitors of recombinant GSTO1, primary screen, counter-screen for RBBP9 inhibitor project, biochemical, fluorescence polarization (AID 1974;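 also: 0% = GSTO1-1 with DMSO and 100% = wells lacking GSTO1-1 enzyme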)). Details: recombinant GSTO1, activity-based probe fluorescence polarization; at 5.96 µM; active compounds read high.
Sequence of Glutathione S-transferase omega-1 (Homo sapiens) (P78417 whole entry, looked up): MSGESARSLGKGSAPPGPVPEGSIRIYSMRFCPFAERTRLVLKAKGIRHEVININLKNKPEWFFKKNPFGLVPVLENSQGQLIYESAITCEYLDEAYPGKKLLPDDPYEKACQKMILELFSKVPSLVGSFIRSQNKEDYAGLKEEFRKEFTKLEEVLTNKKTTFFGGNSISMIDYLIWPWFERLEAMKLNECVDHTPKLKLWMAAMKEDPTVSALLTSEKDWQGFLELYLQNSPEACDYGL
`CCN(CC)CCOC(=O)c1cc2cc(COC)ccc2o1` was tested, and the inhibition was 0.13% (inactive).
For `O=C1NC(=O)N(CCc2ccc(F)cc2)C(=O)/C1=C/C=C/c1ccccc1`, the inhibition was -7.53% (inactive).
In the case of `O=c1c2ccccc2nc(/C=C/c2ccco2)n1-c1ccccc1O`, the inhibition is reported as -8.4% (inactive).
With `COc1cccc(N2C(=O)NC(=O)/C(=C\c3cn(C)c4ccccc34)C2=O)c1` the inhibition was -0.1% (inactive).
With `O=C1NC(=O)N(c2ccccc2)C(=O)/C1=C/c1ccc([N+](=O)[O-])s1` the inhibition was 38.7% (active).
With `CCCCCCN=C(CC)c1c(O)n(CCCC)c(=O)[nH]c1=O` the inhibition was -0.65% (inactive).
In the case of `CCN1c2nc3c(C)cccn3c(=O)c2CC2(C(=O)N(C)C(=O)N(C)C2=O)C1C` (stereo not given), the inhibition is reported as -4.29% (inactive).
For `CCOC(=O)c1c(N)n(Cc2ccccc2)c2nc3ccccc3nc12`, the inhibition was 77.2% (active).
For `Cc1cccc(N2C(=O)NC(=O)/C(=C\c3cnn(-c4ccccc4)c3)C2=O)c1`, the inhibition was -2.05% (inactive).
With `COc1cc2nc(N3CCN(C(=O)[C@@H]4CCCO4)CC3)nc(N)c2cc1OC` the inhibition was 3.62% (inactive).
For `CCNc1nc2[nH]c(=O)c3c(c2s1)OC(N)=C(C#N)C3c1cccs1` (stereo not given), the inhibition was 40.5% (active).
In the case of `Cc1ccc(N2C(=O)NC(=O)C(CCc3ccncc3)(Cc3cccc(Cl)c3Cl)C2=O)cc1` (stereo not given), the inhibition is reported as -2.83% (inactive).
For `Cc1cc(C)cc(NC(=S)NC2CC3CCCC(C2)N3Cc2cccs2)c1` (stereo not given), the inhibition was 0.82% (inactive).
For `CCOC(=O)c1c(N)n(CCN2CCOCC2)c2nc3ccccc3nc12`, the inhibition was -0.71% (inactive).
With `N#CC1=C(N)Oc2c(c(=O)oc3ccccc23)C1c1ccccc1OC(=O)c1cccs1` (stereo not given) the inhibition was -8.89% (inactive).
With `Cc1ccc(-n2c(-c3ccc([N+](=O)[O-])cc3)nc3ccccc3c2=O)cc1` the inhibition was 5.91% (inactive).
In the case of `CC(=O)Nc1ccccc1C(=O)OCC(=O)c1cccc2ccccc12`, the inhibition is reported as -2.14% (inactive).
For `COc1cc(Cn2c(N)c(C(=O)NCc3ccco3)c3nc4ccccc4nc32)cc(OC)c1OC`, the inhibition was -1.75% (inactive).
For `O=C(O)COc1ccccc1/C=C1\C(=O)NC(=O)N(CCC2=CCCCC2)C1=O`, the inhibition was 41.1% (active).
In the case of `O=C1NC(=O)N(Cc2ccco2)C(=O)/C1=C\c1cccn1CCOc1ccccc1`, the inhibition is reported as 18.6% (inactive).
